According to PubChem BioAssay (NCI):
About 79,000 compounds went through this panel and 15% of them were active in at least one assay; those are over-represented in the sample as a whole. The source made the active and inactive calls. No stated cut-off is given here; in the data, active means growth inhibition above about 70%; inactive means the rest.

Assay: NCI Yeast Anticancer Drug Screen. Data for the bub3 strain (AID 167)
Conditions: S. cerevisiae bub3 mutant strain, at 50.0 µM, stronger effect = higher value
In short: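 Whole-cell yeast assay. The mutant strain was incubated with compounds, and growth inhibition was determined by comparison with vehicle-treated cells.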

Row | Structure (SMILES) | growth inhibition
1 | Oc1cc2c(cc1C(c1ccc(Cl)cc1)N1CCCCC1)OCO2 (stereo unspecified) | 11.1% (inactive)
2 | c1ccc2c(c1)Cc1c-2n[nH]c1-c1[nH]nc2c1Cc1ccccc1-2 | 16% (inactive)
3 | CCOC(=O)c1c(/N=C/c2ccc(N(C)C)cc2)sc2c1CCCC2 | 17.8% (inactive)
4 | Cc1csc[n+]1C/C(=N/O)c1ccc(I)cc1 | 2.75% (inactive)
5 | C(=C\C(Sc1ccccc1)c1ccccc1)/NNC1=NC(c2ccccc2)C(c2ccccc2)=NN1 (stereo unspecified) | -19.9% (inactive)
6 | CCOc1ccccc1NC(=O)/C=C1\NC(=O)CS1 | -5.65% (inactive)
7 | CN(C)CCCCCCNCCC#N | -28.4% (inactive)
8 | CC(=O)OC(OC(C)=O)c1cccc2ccccc12 | 16.9% (inactive)
9 | CC(C)CCCC(C)C1CCC2C(CC(=O)O)C(C3(C)CCC(O)CC3=O)CCC2(C)C1 (stereo unspecified) | 1.85% (inactive)
10 | N#Cc1nc(Nc2ccc([N+](=O)[O-])cc2)sc1N | 19.9% (inactive)
11 | O=C(O)COc1cc(Cl)cc(F)c1Cl | -7.85% (inactive)

Assay: NCI Yeast Anticancer Drug Screen. Data for the mlh1 rad18 strain (AID 175)
Conditions: S. cerevisiae mlh1 rad18 strain growth inhibition; at 50.0 µM; stronger effect = higher value
In short: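 A repair-deficient yeast strain is exposed to test compound, and growth is scored relative to vehicle-treated controls.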

Row | Structure (SMILES) | growth inhibition
12 | CN1C(=O)C(=O)n2c(cc3ccccc32)C1=O | -13.1% (inactive)
13 | CSSC(SC)SC | 29.6% (inactive)
14 | CC(C)=C(CSC#N)S(=O)(=O)c1ccc(C)cc1 | 14.7% (inactive)
15 | S=C(c1ccccc1Cl)N1CCOCC1 | 13.8% (inactive)
16 | CCN(CC)c1ccccc1-c1ccccc1 | 20.1% (inactive)
17 | CC(=O)Nc1ccc(/C=N/NC(N)=O)cc1 | 9.35% (inactive)
18 | O=C1CC2C(=O)N(Cc3ccccc3)C1C=C2S(=O)(=O)c1ccccc1 (stereo unspecified) | 4.9% (inactive)
19 | CC/C(C)=C1/CC(C)(C)N=C1C | -22.6% (inactive)
20 | O=C1c2cccc3cc([N+](=O)[O-])cc(c23)C(=O)N1C(Cc1ccccc1)c1ccccc1 (stereo unspecified) | 19.1% (inactive)
21 | NC(N)=Nc1nc2ccc(Cl)cc2[nH]1 | 11% (inactive)
22 | COC(=O)CCSc1ccccc1 | -7.6% (inactive)
23 | O=C(C(=O)c1cccc(C(=O)C(=O)c2ccccc2)c1)c1ccccc1 | 9.5% (inactive)
24 | CCCCS(=O)(=O)Nc1cccc(C(=O)O)c1 | -7.15% (inactive)
25 | CCC(CC)OC(=O)Nc1cccc2ccccc12 | -14.6% (inactive)
26 | CN(C)CCCN=C(N)N | -4.1% (inactive)
27 | CCC(=O)N(C)C1(C#N)CCCCC1 | 24.2% (inactive)
28 | CONC(CC(=O)c1ccccc1)c1ccccc1 (stereo unspecified) | 5.65% (inactive)
29 | Cn1ncc2c(N)nc(NCCO)nc21 | -0.2% (inactive)
30 | O=C1NC(c2cccc3ccccc23)Nc2ccccc21 (stereo unspecified) | 0.8% (inactive)
31 | O=C1C(Cl)(Cl)C(=O)C(Cl)(Cl)C(=O)C1(Cl)Cl | 31.7% (inactive)

Row | Structure (SMILES) | growth inhibition
32 | NC1C(O)C(N)C(O)C(O)C1O (stereo unspecified) | 3.25% (inactive)
33 | CCOc1ccc(C(C)(CC)c2cc3c(cc2OC)OCO3)cc1 (stereo unspecified) | 3.85% (inactive)
34 | C/C(CCC(=O)O)=N\NC(=O)COc1ccc(Cl)cc1Cl | 13.8% (inactive)
35 | CCCCCCCCCCCC1=c2o[nH]c2=C(c2ccccn2)C(=O)C1=O | -0.75% (inactive)
36 | O=CC(NC(=O)N(CCF)N=O)C(O)C(O)C(O)CO (stereo unspecified) | -44.4% (inactive)
37 | O=C(O)c1cc(/C=C/c2ccccc2)ccc1[N+](=O)[O-] | -3.1% (inactive)
38 | NNC(=S)N/N=C(\c1nc2ccc(Cl)cc2[nH]c1=O)C(O)c1cccc([N+](=O)[O-])c1 (stereo unspecified) | -8.4% (inactive)
39 | CCN(CC)c1ccc2cc(-c3nc4ccccc4[nH]3)c(=O)oc2c1 | 2.55% (inactive)
40 | CN(C)C(=O)Nc1ccc2c(c1)OCO2 | 9.45% (inactive)
41 | Oc1cc2c(cc1C(c1ccc(Cl)cc1)N1CCCCC1)OCO2 (stereo unspecified) | 5.75% (inactive)
42 | c1ccc2c(c1)Cc1c-2n[nH]c1-c1[nH]nc2c1Cc1ccccc1-2 | 55.2% (inactive)
43 | CCOC(=O)c1c(/N=C/c2ccc(N(C)C)cc2)sc2c1CCCC2 | 5.85% (inactive)
44 | Cc1csc[n+]1C/C(=N/O)c1ccc(I)cc1 | 17.1% (inactive)
45 | C(=C\C(Sc1ccccc1)c1ccccc1)/NNC1=NC(c2ccccc2)C(c2ccccc2)=NN1 (stereo unspecified) | -3.55% (inactive)
46 | CCOc1ccccc1NC(=O)/C=C1\NC(=O)CS1 | 40.4% (inactive)
47 | CN(C)CCCCCCNCCC#N | -1.6% (inactive)
48 | CC(=O)OC(OC(C)=O)c1cccc2ccccc12 | -3.9% (inactive)
49 | CC(C)CCCC(C)C1CCC2C(CC(=O)O)C(C3(C)CCC(O)CC3=O)CCC2(C)C1 (stereo unspecified) | 33% (inactive)
50 | N#Cc1nc(Nc2ccc([N+](=O)[O-])cc2)sc1N | 22.4% (inactive)
51 | O=C(O)COc1cc(Cl)cc(F)c1Cl | -2.55% (inactive)
